In PubChem BioAssay (NCATS) one finds Potency and outcome data, which are given here for seven molecules.

Records with an inconclusive call do not appear. Activity calls are given as the source filed them. Calls follow the shape of the dose curve; as a rule, active = well fitted curve in the direction sought with a large enough effect; inconclusive = small, poorly fitted or top-dose-only effect, or another doubt; inactive = no such curve, though single readings can be large; an effect the other way counts as inactive or inconclusive. Peptide text beside a SMILES is read from it. * marks the point of attachment. Hexanoyl = CCCCCC(=O)*

The nature of test [1]: OV-KATE Cancer Cell Toxicity qHTS against the NCATS CANVASS Library (AID 1347345). In a few lines: (§1)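 1000 cells/well seeded and rested 4 h at 37 °C before pin transfer of compounds in an 11-pnt series. Exposure 72 h at 37 °C/5% CO2; viability by CellTiter-Glo luminescence after 15 min at room temperature.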
In general terms: In qHTS, concentration-response curves come from the screen itself.

Test [2] in a line: OV-SAHO Cancer Cell Toxicity qHTS against the NCATS CANVASS Library (AID 1347348). Also: nearly all actives have a fitted effect of over 55% in size. Also: potency is read from the fitted curve at half-maximal effect. The essentials: as §1
Test [3] is described as follows: SW1088 Cancer Cell Toxicity qHTS against the NCATS CANVASS Library (AID 1347350). Also: nearly all actives have a fitted effect of over 75% in size. The essentials: as §1
A short description of test [4]: A2780 Cisplatin Sensitive Ovarian Cancer Cell Toxicity qHTS against the NCATS CANVASS Library (AID 1347353). Also: nearly all actives have a fitted effect of over 60% in size. In a few lines: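 A2780 cisplatin-sensitive cells (750 per well) were seeded, left 4 h at 37 °C, then pin-dosed in an 11-point series. After 72 h at 37 °C/5% CO2, viability was measured as ATPLite luminescence.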
A short description of test [5]: HEK-293 Cancer Cell Toxicity qHTS against the NCATS CANVASS Library (AID 1347355). Also: series mostly up to about 46 µM; nearly all actives have a fitted effect of over 65% in size. In a few lines: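 Cells were seeded at 1000 per well and allowed to settle 4 hours at 37 degrees C before pin transfer of compounds as an 11-point series. Viability was read by CellTiter-Glo luminescence after 72 hours' exposure.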
A short description of test [6]: HPAF-II 12hr Apoptosis Induction qHTS against the NCATS CANVASS Library (AID 1347358). The essentials:
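HPAF-II cells (500/well, DMEM + 10% FBS) were exposed to compounds for 12 hours at 37 degrees C. Caspase-3/7 activity was then read by Caspase-Glo 3/7 luminescence after 15 min at room temperature.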

Test [7] is described as follows: HEK293 24hr Apoptosis Induction qHTS against the NCATS CANVASS Library (AID 1347359). The essentials: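 HEK293 cells, 500 per well, exposed to an 11-point compound series for 24 hours at 37 degrees C. Caspase 3/7 activity read by Caspase-Glo luminescence (DEVD substrate) after 15 min at room temperature.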
Test [8] addresses Luciferin 4-monooxygenase (Photinus pyralis) (UniProt P08659). As to the kind of experiment: Firefly luciferase counterscreen qHTS: Assay Interference Panel against the NCATS CANVASS Library (AID 1347363). Also: series mostly up to about 57 µM. The essentials: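 Purified P. pyralis luciferase (0.04 ug/mL, 4x reagent) added to Tris-acetate buffer with 0.013 mM D-luciferin, 0.013 mM ATP and 13.3 mM Mg-acetate; compounds preincubated 15 min, then luminescence read after 5 min, RT.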

A short description of test [9]: KB-8-5-11 Cancer Cell Toxicity qHTS against the NCATS CANVASS Library (AID 1347364). Also: nearly all actives have a fitted effect of over 75% in size. The essentials: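 KB-8-5-11 cells (500/well) in DMEM + 10% FBS were exposed to compounds in an 11-point qHTS series for 72 hr at 37C, 5% CO2. Viability was read by CellTiter-Glo luminescence.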
Test [10] in a line: SDT Cancer Cell Toxicity qHTS against the NCATS CANVASS Library (AID 1347365). Also: nearly all actives have a fitted effect of over 60% in size. Also: potency is read from the fitted curve at half-maximal effect. In a few lines:
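SDT canine glioma cells (500 cells/well) were exposed to compounds in an 11-point series for 72 hr at 37C, 5% CO2; viability was read as ATP content by CellTiterGlo luminescence.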

A short description of test [11]: qHTS for ATAD5 Agonist screened against the NCATS CANVASS Library (AID 1347367).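 Also: luciferase reporter driven by ATAD5 which rises upon DNA damage.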 In a few lines: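 HEK293T cells stably carrying an ATAD5-controlled luciferase reporter (2000 cells/well) attached for 5 hr, then received compounds in an 11-point series for 16hr at 37C. Luminescence was read after a 30 min room-temperature reagent step.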
A short description of test [12]: G06 Cancer Cell Toxicity qHTS against the NCATS CANVASS Library (AID 1347368). Also: nearly all actives have a fitted effect of over 60% in size. The essentials:
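G06 dog glioma cells seeded at 500 cells/well were exposed to compounds (11-point qHTS series) for 72 hr at 37C, 5% CO2; viability read as ATP content by CellTiterGlo luminescence.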

A short description of test [13]: qHTS for Hypoxia signaling pathway (HIF-1) antagonists against the NCATS CANVASS Library (AID 1347374).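 Also: HRE-bla ME-180 cells stimulated with cobalt chloride to stabilize HIF-1alpha; series mostly up to about 38 µM; nearly all actives have a fitted effect of over 60% in size.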 The essentials:
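HRE-bla ME-180 cells (2,000/well, 0.5% dialyzed FBS) were pre-incubated 5 h, then given an 11-point compound series plus CoCl2 (60 uM solution as added) for 17 h at 37C. CCF4 β-lactamase read (ex 405, em 460/530 nm) after 2 h at RT.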

Test [14] can be described thus: DH5-alpha competent E. coli microbial cell viability qHTS against the NCATS CANVASS Library (AID 1347377). The settings on record: outcome: dose series up to 46.1 µM unless noted. The essentials:
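DH5-alpha E. coli suspension (0.9 OD culture diluted to 0.2 OD) exposed to compounds in an 11-point series, overnight at 37C, 5% CO2. Viability read as ATP by BacTiter-Glo luminescence after 20 min at room temperature.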

Test [15] in a line: Inflammasome Signaling qHTS Counterscreen: IL-1-beta AlphaLISA counterscreen against the NCATS CANVASS Library (AID 1347381).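 Also: cell-free check with purified IL-1β in medium and no THP-1 cells; series mostly up to about 57 µM.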 In a few lines: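 To flag interference with the AlphaLISA read-out, a known amount of purified IL-1-beta (4 pg) replaced cell supernatant. Detection used anti-IL-1-beta acceptor beads, biotinylated antibody and streptavidin donor beads at room temperature.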

Test [16] is described as follows: qHTS for Activators of p53 Stress Response Pathway screened against the NCATS CANVASS Library (AID 1347388). The essentials: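 p53RE-bla HCT-116 cells (4000/well) were pre-incubated for 5 h, then treated with compound (11 points) for 16 h at 37C. After 2 h with CCF4, the 460/530 nm ratio gave reporter activation; CellTiter-Glo measured viability.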
Test [17] can be described thus: qHTS for activators of Nrf2/ARE signaling pathway screened against the NCATS CANVASS Library (AID 1347391). Also: nearly all actives have a fitted effect of over 60% in size. In a few lines:
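ARE-bla HepG2 beta-lactamase reporter cells, 2000 cells/well, were preincubated 5 h, then exposed to compounds (11-point series) for 16 h at 37C. CCF4 fluorescence (ex 405, em 460/530 nm) after 2 h at room temperature.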

Test [18] is described as follows: qHTS for inhibitors of ER calcium dysfunction: SERCaMP assay screened against the NCATS CANVASS Library (AID 1347393). Also: nearly all actives have a fitted effect of over 40% in size. Also: potency is read from the fitted curve at half-maximal effect. In a few lines:
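SH-SY5Y GLuc-SERCaMP, 1000 cells/well, 4 h attach; cpd 16 h, 37C/5% CO2; thapsigargin (added as 6x 600 nM) 4 h; coelenterazine; luminescence. Reduced reporter release = ER Ca stabilization.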

The nature of test [19]: qHTS for inhibitors of Wild type Zika virus screened against the NCATS CANVASS Library (AID 1347396).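 Also: ATP luminescence of surviving cells so rescue from viral cell killing; series mostly up to about 46 µM.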 In a few lines: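 Vero 766 (African green monkey) cells, 1000 per well, attached overnight, then compounds were added in an 11-point series before wild-type Zika virus infection. After 72 h at 37C, cell viability was read as CellTiter Glo luminescence.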
A short description of test [20]: qHTS for activators of dead-cell proteases activity screened against the NCATS CANVASS Library (AID 1347392).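 Also: luminescence from protease leaking out of membrane-damaged cells cleaving impermeant substrate; rising signal means more cytotoxicity.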 In a few lines: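 HepG2 cells, 2000/well, attached 18 h at 37C, then exposed to compounds (11-point qHTS) for 5 h. Dead-cell protease release read as luminescence from cell-impermeant AAF-aminoluciferin substrate after 15 min at room temperature.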

Sequence of Luciferin 4-monooxygenase (Photinus pyralis) (P08659 whole entry, looked up): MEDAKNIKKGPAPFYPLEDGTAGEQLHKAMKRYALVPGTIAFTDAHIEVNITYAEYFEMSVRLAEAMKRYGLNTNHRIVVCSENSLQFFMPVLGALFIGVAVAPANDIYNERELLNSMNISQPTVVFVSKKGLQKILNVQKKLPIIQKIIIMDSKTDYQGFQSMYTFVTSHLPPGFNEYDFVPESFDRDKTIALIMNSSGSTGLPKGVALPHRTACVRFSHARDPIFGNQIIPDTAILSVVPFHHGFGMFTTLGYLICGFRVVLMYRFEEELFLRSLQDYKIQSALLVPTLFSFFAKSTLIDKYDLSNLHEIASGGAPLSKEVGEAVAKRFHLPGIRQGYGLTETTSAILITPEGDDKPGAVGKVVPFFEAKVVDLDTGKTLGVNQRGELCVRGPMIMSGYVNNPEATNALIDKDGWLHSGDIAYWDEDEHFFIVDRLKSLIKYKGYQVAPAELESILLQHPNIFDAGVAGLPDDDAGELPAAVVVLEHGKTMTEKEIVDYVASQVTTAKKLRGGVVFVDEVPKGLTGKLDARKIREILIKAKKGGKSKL

In the case of `CCCCCC(=O)N[C@@H](CC(C)C)C(=O)N[C@H](C=O)CCC(=O)O` (Hexanoyl-Leu-Glu-aldehyde), the Potency entry in test [1], in [2], in test [3], in test [4], in test [5] and in test [6] was “inactive” each time. For the same molecule, the Potency entry in test [7], in [8], in [9], in [10], in [11] and in test [12] was “inactive” throughout. The Potency entry in test [13], in test [16], in [17] and in test [18] was “inactive” in each case. Moreover, the call in test [14], in test [15] and in [19] was inactive.

In the case of `CO[C@@H](C[C@@H](C)[C@@H](O)/C=C/C=C/CNC(=O)C(C)(C)[C@H](O)\C(C)=C/C=C\C=C\Cc1cnco1)[C@]1(O)[C@@H](C)C(=O)N(C)[C@@]12COC2=O`, the Potency entry in test [1], in test [2], in test [3], in test [4], in [5] and in test [6] was “inactive” in each case. The Potency result in test [8], in test [9], in test [10], in test [11], in test [12] and in test [13] was “inactive” each time. The Potency result in test [16], in [17], in test [20] and in test [18] was “inactive” throughout. The molecule was called inactive in test [14], in [15] and in test [19].

For the molecule `CN1CC[C@@]23c4ccccc4N[C@@H]1[C@@]21CCN(C)[C@@H]3Nc2ccccc21`, the Potency result in [1], in test [2], in test [3], in test [4], in test [5] and in test [7] was “inactive” each time. The Potency result in test [8], in [9], in test [10], in test [16], in test [17] and in [20] was “inactive” each time. For the same molecule, the outcome in [14], in test [15] and in [19] was inactive.

As for `O=Cc1ccc2n1C[C@]1(OC2)O[C@H](CO)[C@@H](O)[C@@H]1O`, the Potency result in [1], in test [2], in test [3], in [4], in test [5] and in test [7] was “inactive” in each case. The Potency result in test [8], in test [9], in test [10], in [12], in test [13] and in test [16] was “inactive” each time. Besides, the Potency entry in test [17] and in test [18] was “inactive” throughout. For the same molecule, the molecule was called inactive in test [19].

`COC(=O)[C@@]1(C)CCC[C@]2(C)c3cc(OC)ccc3CC[C@@H]12`: the Potency entry in test [1], in [2], in test [4], in test [5], in test [6] and in test [7] was “inactive” in each case. Moreover, the Potency result in [8], in [9], in test [10], in test [12], in test [13] and in [16] was “inactive” in each case. For the same molecule, the Potency entry in [17] and in [18] was “inactive” in each case. Also, the call in [14], in test [15] and in test [19] was inactive.

As for `O=C1CC(c2ccc(O)cc2)Oc2ccccc21` (centres undefined), the Potency result in test [1], in test [3], in [7], in test [9], in test [13] and in test [20] was “inactive” in each case. For the same molecule, the Potency in [2] was 13.3 µM (active); in test [10] it was 20.9 µM (active); in [18], 34.3 µM (active). Besides, in [19], the molecule was classed as inactive.

`CC(=O)c1c(C)cc2c(c1O)C(=O)c1c(O)cc(O)cc1C2=O`: the Potency result in test [1], in [2], in test [3], in [4], in test [5] and in [7] was “inactive” each time. For the same molecule, the Potency result in test [8], in [9], in test [10], in [11], in test [12] and in test [13] was “inactive” throughout. Besides, the Potency result in test [16], in test [17], in test [20] and in test [18] was “inactive” throughout. The outcome in [14], in test [15] and in test [19] was inactive.
